Assay results as given in PubChem BioAssay (NCI).
About 83,000 compounds went through this panel and 20% of them were active in at least one assay; those are over-represented in the sample as a whole.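 Treatment: one concentration, 48 hours, 96-well format. Scoring: percent growth, with anything below 10 considered active.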 Calls of active or inactive are those of the source.

Test system: BT-549 breast
Assay: NCI-60 one-dose screen, 48 h (100 = growth as untreated, 0 = no growth, -100 = all killed)
Settings: 10 µM unless noted
Protocol: Growth inhibition of the BT-549 human tumor cell line is measured as a screen for anti-cancer activity. Cells are grown in 96 well plates and exposed to the test compound for 48 hours. Compounds are tested at a single concentration, which is 10^-5 M for most compounds. The reported endpoint is percent growth (GI% or GIPRCNT), where numbers from 0 - 100% represent growth inhibition, and numbers from -100% - 0 represent cell death. For example, a value of 40 represents 60% growth inhibition. A value of 0 means no net growth occurred over the course of the experiment. A value of -40 indicates 40% of cells at the beginning of the experiment died by the end of the experiment. A value of -100 means all cells are dead at the end of the experiment.
NCI-60 Human Tumor Cell Lines Screen was performed using the standard one-dose NCI protocol, which is described in more detail at https://dtp.cancer.gov/discovery_development/nci-60/default.htm.
Compounds with GIPRCNT values below 10 were considered active. Activity score was based on GIPRCNT using the following formula: […]
Score is 0 for GIPRCNT values of 100 or above, 50 for GIPRCNT values of 0, and 100 for GIPRCNT values of -100.

| SMILES | growth |
| --- | --- |
| Cc1ccc(OCCn2c(C)nn(-c3ccc(Cl)cc3)c2=O)cc1 | 99.8% (inactive) |
| CC(=O)Nc1nc(C(=O)N2N=C(C)/C(=C/c3cccs3)C2=O)cs1 | 97% (inactive) |
| O=S(=O)(NCCNc1cc(-c2cn(-c3ccccc3)nc2-c2ccccc2)ccn1)c1cccc2ccccc12 | 49.3% (inactive) |
| CCN(Cc1ccc(CN(CC)C(=O)C(Br)Br)cc1)C(=O)C(Br)Br | 36% (inactive) |
| CCC(=O)Nc1ccccc1C#C/C=C\C#Cc1ccccc1SC | 71.6% (inactive) |
| Nc1cc2c(cc1N)-c1cc(N)c(N)cc1C2 | 79.7% (inactive) |
| COC1=CC(c2ccc[nH]2)=N/C1=C\c1[nH]c(C)c(C(=O)CCCCC(=O)Oc2ccc3c(c2)CCC2C3CC[C@]3(C)[C@@H](O)CC[C@@H]23)c1C (stereo not given in full) | 50.3% (inactive) |
| Cc1ccc2nc(SCn3nnc4ccccc4c3=O)[nH]c2c1 | 105% (inactive) |
| O=C(CNC(=O)c1cccc2ccccc12)Nc1ccccc1Oc1ccccc1 | -0.557% (active) |
| CCc1c(C(=O)Nc2ccc3ccccc3c2)[nH]c(C)c1C(C)=O | 112% (inactive) |
| COc1ccc(OC)c(-c2ccc(-c3ccccc3N)c3[nH]c4ccccc4c23)c1 | 72.5% (inactive) |
| COc1cccc(NC(=O)c2sc3nc4c(cc3c2N)CCCC4)c1 | 66.7% (inactive) |
| O=C(NNC(=S)Nc1ccccc1)c1ccccn1 | 55.1% (inactive) |
| C=C1C(=O)O[C@H]2[C@H]1CC/C(COC(=O)NCc1cc(OC)c(OC)c(OC)c1)=C\CC[C@@]1(C)O[C@@H]21 | 55.1% (inactive) |
| Cc1cc(C(=O)O)c(N)c(C)n1 | 106% (inactive) |
| CC/C=C\C[C@H](O)C/C=C1/C(=O)C(Cl)=C[C@@H]1C/C=C\CCCC(=O)O | 58.5% (inactive) |
| O=C1C2=C(C(=O)c3c(O)ccc(O)c31)N(c1cccnc1)Cc1ccccc1O2 | -54.1% (active) |
| C=C1C(=O)O[C@H]2[C@H]1CC/C(Cn1cc(-c3ccc(N)cc3)nn1)=C\CC[C@@]1(C)O[C@@H]21 | -43.3% (active) |
| CCCS(=O)(=O)c1nc(NC2CC2)cc(-c2ccc3c(ccn3C3CC(C)(C)NC(C)(C)C3)c2)n1 | -35.7% (active) |
| O=Nc1c(-c2c(O)[nH]c3ccc([N+](=O)[O-])cc23)[nH]c2ccc(O)cc12 | 4.59% (active) |

| SMILES | growth |
| --- | --- |
| O=S(=O)(NCCCNc1cc(-c2cn(-c3ccccc3)nc2-c2cccc(O)c2)ccn1)c1cccc(F)c1 | 44.7% (inactive) |
| CCN(CC)CCC(=O)c1cccc2ccccc12 | 110% (inactive) |
| CCN1C(=O)N(CC)C2C1NN=c1s/c(=C3\C(=O)N(C4CCCC4)c4ccccc43)c(=O)n12 (stereo not given) | 20% (inactive) |
| CC(Br)C(O)c1cc2c(cc1Br)OCO2 (stereo not given) | 96.6% (inactive) |
| CCCCCCCC/C=C\CCCCCCCCOc1ccccc1CCOP(=O)(O)OCC[N+](C)(C)C | 88.3% (inactive) |
| COc1cc2c(cc1OCCCCn1c(-c3cc(=O)c4ccccc4o3)nc3ccccc31)N=C[C@@H]1CCCN1C2=O | 101% (inactive) |
| N=C(N)c1ccc(-c2ccc(-c3ccc(Cl)cc3)o2)nc1 | -88% (active) |
| CCOC(=O)C(Cc1ccccc1)n1c(O)c(C=Nc2ccc(C(=O)OCCN(CC)CC)cc2)sc1=O (stereo not given) | 96.3% (inactive) |
| COC(=O)c1ccc(C)cc1 | 120% (inactive) |
| CCC(c1cccc(Br)c1)C(C(=O)O)c1ccc(OC)cc1 (stereo not given) | 113% (inactive) |
| COc1ccc(NC(=O)CSc2nc3ccc(Cl)cc3c(=O)n2-c2ccccc2C(F)(F)F)c(OC)c1OC | 72.8% (inactive) |
| Cc1cccc(NC(=O)c2sc3nc4c(cc3c2N)CCCC4)c1 | 50.8% (inactive) |
| Clc1ccc2c(c1)NC1(CCSc3ccccc31)n1nccc1-2 (stereo not given) | 97.4% (inactive) |
| COc1cc(C2CC(c3c(C)[n+]([O-])c4ccccc4[n+]3[O-])=NN2)cc(OC)c1OC (stereo not given) | 104% (inactive) |
| CCC(c1ccc(OC)cc1)C(CC)c1ccc(OCC[N+](C)(C)C)cc1 (stereo not given) | 57.2% (inactive) |
| O=C(CC(O)c1ccncc1)c1ccccc1 (stereo not given) | -63.7% (active) |
| Clc1nc(-c2cccnc2)nc2sc3c(c12)CCCCCC3 | 99.8% (inactive) |
| CCCn1c(=S)sc2c(Cl)nc(C)nc21 | 42.9% (inactive) |
| Cc1cc(NC(=O)COC(=O)c2sc3cc(F)ccc3c2Cl)no1 | 117% (inactive) |
| O=S(=O)(NCCCNc1cc(-c2cn(-c3ccccc3)nc2-c2cccc(O)c2)ccn1)c1ccc(Cl)cc1 | 11.7% (inactive) |
